# Data published in PubChem BioAssay (Tox21).
# Results filed as inconclusive are left out. A number with no mark means an inactive call. The call rests on the fitted dose curve.
# Target: Thyrotropin receptor (Homo sapiens) (UniProt P16473)
# Assay: qHTS assay to identify small molecule antagonists of the thyroid stimulating hormone receptor (TSHR) signaling pathway (AID 1259385); further: nearly all actives have a fitted effect of over 20% in size
# Conditions: TSHR-HEK293 cAMP HTRF, TSH-stimulated antagonist mode; series mostly up to 92.4 µM; activity change, negative = inhibition: at the top concentration
# Text: U.S. Tox21 Program National Center for Advancing Translational Sciences [NCATS] NIH Chemical Genomics Center [NCGC] U.S. Environmental Protection Agency [EPA] National Institutes of Environmental Health Sciences [NIEHS] National Toxicology Program [NTP] U.S. Food and Drug Administration [FDA] Tox21 Assay Overview: TSHR is the receptor for thyrotropin (thyroid stimulating hormone or TSH), a member of the glycoprotein hormone family. TSH is released by the anterior pituitary gland and is the main regulator of thyroid gland growth and development. Upon binding circulating thyrotropin, a G-protein signal cascade activates adenylyl cyclase and […] cAMP concentration is increased. cAMP is a key second messenger involved extensively in cellular signal transduction pathways associated with the majority of G-protein coupled receptors (GPCRs). The activation of these GPCRs by neurotransmitters, lipids, nucleotides, peptides and hormones results in the activation or the inhibition of plasma membrane-bound adenylate cyclase through heterotrimeric G-proteins. A cell-based TSHR assay can be used to screen chemical compounds that modulate TSHR either in agonist or antagonist mode.
# Tox21 Assay Protocol Summary: TSHR-Hek293 cells were dispensed at 800 cells/4uL/well in 1536-well white plates using a Multidrop dispenser. After the assay plates were incubated at a 37C/5% CO2 incubator for 18 hrs, 23 nL of compounds dissolved in DMSO, positive controls or DMSO only was transferred to the assay plate by a pin tool, followed by 1 ul medium containing Ro20-1724. For the antagonist mode screening, 1 uL of TSH was added on the top of the cell/compound mixtures to achieve a final agonist concentration of 1.5 ng/mL. After 30 min of incubation at room temperature, 2.5 ul/well of cAMP-d2 and 2.5 ul/well of anti-cAMP-cryptate were added respectively into the assay plates using a Flying Reagent Dispenser. The plates were incubated at room temperature for 1 hr. The fluorescence intensity in the plates was measured using an Envision plate reader. Each test compound was measured at 15 concentrations and in triplicates.
# On the % scale 0 is the no-effect control and ±100 the full control effect.
# Sequence of Thyrotropin receptor (Homo sapiens) (P16473 whole entry, looked up): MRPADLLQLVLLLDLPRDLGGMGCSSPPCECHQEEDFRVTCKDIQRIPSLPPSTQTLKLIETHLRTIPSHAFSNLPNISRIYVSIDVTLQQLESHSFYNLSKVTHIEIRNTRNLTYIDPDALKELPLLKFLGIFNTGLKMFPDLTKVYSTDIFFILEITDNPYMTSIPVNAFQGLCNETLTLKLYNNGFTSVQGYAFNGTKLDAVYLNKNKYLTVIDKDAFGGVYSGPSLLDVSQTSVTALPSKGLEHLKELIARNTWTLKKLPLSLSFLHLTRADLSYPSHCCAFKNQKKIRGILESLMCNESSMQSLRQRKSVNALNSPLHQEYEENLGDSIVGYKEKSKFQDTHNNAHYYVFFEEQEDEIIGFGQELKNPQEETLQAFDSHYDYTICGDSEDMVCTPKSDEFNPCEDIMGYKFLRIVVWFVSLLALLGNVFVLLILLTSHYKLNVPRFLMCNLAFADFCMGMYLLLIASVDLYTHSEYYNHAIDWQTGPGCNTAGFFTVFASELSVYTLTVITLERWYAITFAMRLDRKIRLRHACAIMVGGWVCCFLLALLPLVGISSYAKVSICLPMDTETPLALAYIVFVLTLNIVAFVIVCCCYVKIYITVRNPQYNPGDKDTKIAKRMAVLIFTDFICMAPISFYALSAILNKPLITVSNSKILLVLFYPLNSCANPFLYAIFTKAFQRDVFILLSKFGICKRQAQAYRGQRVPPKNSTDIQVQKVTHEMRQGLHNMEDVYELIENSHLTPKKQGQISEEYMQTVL
row,SMILES,"activity change, negative = inhibition"
1,CC(C)CC(=O)O,0.307%
2,O=C1c2ccccc2C(=O)C1c1ccccc1,5.82% [at 42.5 µM]
3,Oc1cn2c(n1)Nc1ccc(Cl)c(Cl)c1C2,-0.393% [at 19 µM]
4,COc1cc2c(cc1OC)[C@@H]1CC(=O)[C@@H](CC(C)C)CN1CC2,-1.02% [at 42.5 µM]
5,CCCCCCCCCCl,-2.08%
6,CN1C(C)(C)CCCC1(C)C,-0.35% [at 42.5 µM]
7,Cc1ccc(C=O)cc1C,0.943%
8,C[Si](C)=O,-2.39% [at 8.39 µM]
9,O=C(O)C(=O)Cc1ccccc1,4.11%
10,C=C(C)C(=O)OCCN(CC)CC,-0.426%
11,CN=C(NC#N)Nc1ccc(C2=NNC(=O)CC2C)cc1 (stereo not given),4.59% [at 42.5 µM]
12,COc1cc(C(=S)N2CCOCC2)cc(OC)c1OC,-1.38% [at 42.5 µM]
13,COc1ccc2c(c1)C(=O)N(CCc1ccc(S(=O)(=O)NC(=O)NC3CCCCC3)cc1)C(=O)C2(C)C,-4.73% [at 42.5 µM]
14,CCCN1C[C@H](CSC)C[C@@H]2c3cccc4[nH]cc(c34)C[C@H]21,-0.24% [at 42.5 µM]
15,CCCCNC1CC(C)(C)NC(C)(C)C1,2.25%
16,O=C(O)c1cc(Br)c(O)c(Br)c1,-4.79%
17,COc1nccnc1NS(=O)(=O)c1ccc(N)cc1,-7.75% [at 42.5 µM]
18,CC(C)(C)c1n[nH]c(=S)n(N)c1=O,-1.45%
19,CCCC/C=C/C=C\C=O,7.2%
20,CC(C)NCC(O)COc1ccc(COCCOC(C)C)cc1 (stereo not given),6.33% [at 42.5 µM]

row,SMILES,"activity change, negative = inhibition"
1,CCc1ccc(C=O)cc1,-1.71%
2,NCCN1CCOCC1,-0.494%
3,CC(=O)c1sc(C)nc1C,-0.389%
4,CNS(=O)(=O)CCc1ccc2[nH]cc(C3CCN(C)CC3)c2c1,1.14% [at 42.5 µM]
5,CC(C)CCCC(C)(C)O,2.43%
6,CCCCOC(=O)c1ccccc1,-0.899%
7,COc1cc(N)ccc1C,-1.56%
8,Nc1nnc(-c2cccc(Cl)c2Cl)c(N)n1,4.02% [at 42.5 µM]
9,Cc1cc2cc3c(C)cc(=O)oc3c(C)c2o1,0.0212% [at 42.5 µM]
10,O=C(OCC1(COC(=O)c2cccnc2)CCCC(COC(=O)c2cccnc2)(COC(=O)c2cccnc2)C1O)c1cccnc1,-6.9% [at 42.5 µM]
11,CCOC(=O)c1ccc(OC(=O)CCCCCN=C(N)N)cc1,-0.0431% [at 42.5 µM]
12,Nc1ccc([N+](=O)[O-])c(N)c1,0%
13,NS(=O)(=O)c1cc2c(cc1Cl)CN(C1CCCCC1)C2=O,-3.77% [at 42.5 µM]
14,Cc1ccc2c(c1)OCC(=O)CO2,3.47%
15,CC(CN)CC(C)(C)CCN (stereo not given),1.48% [at 240 µM]
16,C=Cc1ccccn1,3.12%
17,CCCCNc1ccc(C(=O)OCCN(C)C)cc1,-1.11% [at 42.5 µM]
18,CN(C)c1ccc(C=O)cc1,0.262%
19,CCCCCCOc1ccccc1C(N)=O,-0.0258% [at 42.5 µM]
20,Cc1ccccc1OCC(O)CO (stereo not given),1.65% [at 42.5 µM]
